Shown are actives, neighbours in structure and some others; about 1.7% of the full set was active somewhere.
GLP-1R inv ag – GLP-1 receptor (human) inverse agonism | P43220 | HEK293 GLP-1R CRE-luciferase, luminescence, 24 h; GLP-1R form is constitutively active | Potency, µM (top dose mostly 38.3 µM), for inactives: at the highest dose activity change, negative = inhibition, usual class: inhibitors | actives 1.6% (n = 410,000) | AID 624417; further: on the % scale 0 is the no-effect control and ±100 the full control effect; nearly all actives have a fitted effect of over 55% in size
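qHTS in 1536-well format: reporter HEK293 cells expressing constitutive GLP-1R activity in DMEM + 10% Nu serum, 24 hr with compounds at 37 deg C, luminescence read after 12 min with detection reagent.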
GLP1R cytotox – cytotoxic in the GLP-1 receptor inverse agonist counter-screen; AID 624418; Potency, µM (top dose mostly 38.3 µM), for inactives: at the highest dose activity change, negative = inhibition, hits mostly inhibitors; HEK293 cAMP-luciferase reporter cells, luminescence, 24 h; actives 0.13% (n = 410,000);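 further: loss of luciferase light is scored as toxicity; on the % scale 0 is the no-effect control and ±100 the full control effect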
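Luminescence readout: signal drop marks cytotoxicity. Plated cells grew 12 h at 37 °C, 5% CO2, received 23 nL compound for 24 h, then got luciferase reagent, read after 12 min at RT.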
PTHR1 agonist – activates the human parathyroid hormone receptor PTHR1; Q03431; HEK293 GP2 PTHR1 cells, GloSensor cAMP luminescence, 1 h; Potency, µM (series often up to 115 µM), for the others: top-dose activation, actives largely listed as activators; actives 0.075% (n = 410,000); AID 743266; further: nearly all actives have a fitted effect of over 55% in size
Target sequence (Q03431 whole entry, looked up): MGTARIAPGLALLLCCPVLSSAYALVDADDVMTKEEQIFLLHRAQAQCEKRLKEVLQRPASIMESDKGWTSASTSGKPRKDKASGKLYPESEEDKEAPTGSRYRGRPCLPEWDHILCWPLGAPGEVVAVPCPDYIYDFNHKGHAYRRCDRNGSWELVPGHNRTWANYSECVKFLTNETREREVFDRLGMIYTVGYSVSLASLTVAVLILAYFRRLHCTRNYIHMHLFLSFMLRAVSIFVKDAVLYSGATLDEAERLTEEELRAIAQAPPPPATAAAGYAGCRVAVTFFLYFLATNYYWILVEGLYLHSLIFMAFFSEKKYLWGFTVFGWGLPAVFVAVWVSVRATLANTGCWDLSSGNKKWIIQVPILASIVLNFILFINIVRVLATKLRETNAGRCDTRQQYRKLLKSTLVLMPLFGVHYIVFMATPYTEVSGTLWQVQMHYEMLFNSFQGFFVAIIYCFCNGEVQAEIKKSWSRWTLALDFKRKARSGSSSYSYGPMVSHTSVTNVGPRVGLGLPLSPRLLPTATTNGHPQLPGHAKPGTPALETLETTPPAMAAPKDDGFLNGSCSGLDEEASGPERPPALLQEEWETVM
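HEK-293-derived GP2 cells expressing PTHR1 and a GloSensor cAMP reporter, 3,000/well, plated overnight, given luciferin plus IBMX (each 0.5 mM as added) for 1 h at 37 °C, then compound for 1 h at 37 °C. Luminescence was read after 15 min at room temperature.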
GLP-1R agonist – GLP-1 receptor (human) agonism | Potency, µM (titrated, usually from 45.6 µM), for the others: at the top dose activation, actives largely listed as activators | actives 0.007% (n = 380,000) | P43220 | AID 624172 | HEK293 GLP-1R CRE-luciferase, luminescence, 4-6 h; cells express a hypersensitive GLP-1R form; further: % of control where 0% means no effect
* = called active by the depositor; i = inactive; u = inconclusive; x = no result given; [ ] = remark or other dose. The call rests on the fitted dose curve; in most records, active means well fitted curve in the direction sought with a large enough effect; inconclusive means small, poorly fitted or top-dose-only effect, or another doubt; inactive means no such curve, though single readings can be large; an effect the other way counts as inactive or inconclusive. Potency means the concentration at half of the fitted maximal effect.

SMILES | GLP-1R inv ag | GLP1R cytotox | PTHR1 agonist | GLP-1R agonist
O=c1[nH]c(=S)n(CCC2=CCCCC2)c(O)c1/C=N/Nc1ccccc1 | 4.5µM* | -23% | i | -3%
COc1cc(NC(=O)c2cccc3c(-c4cccnc4)coc23)cc(OC)c1OC | u | u | -88% | -12%
CCOC(=O)[C@]12Cc3cc(OC)ccc3[C@H]1N(Cc1ccccc1)C(=O)c1cc(F)c(F)cc12 | u | 12% | -23% | 7%
COc1cc2c(cc1NC(=O)C(Cl)Cl)-c1ccc(NC(=O)C(Cl)Cl)cc1C2 | 8% | u | -26% | -5%
C[C@@H]1CN([C@H](C)CO)C(=O)c2c(c3ccccc3n2C)-c2ccccc2CO[C@H]1CN(C)Cc1ccc(C(F)(F)F)cc1 | 5µM* | u | -25% | -3%
N=c1c2c(-c3ccccc3)c(-c3ccccc3)n(Cc3ccco3)c2ncn1CCCN1CCOCC1 | u | u | -13% | 1%
COc1ccc(CNCCC(c2ccc(F)cc2)c2ccc(OC(C)C)cc2)cc1OC (configuration not stated) | 4µM* | u | i | 9%
C[C@H]1[C@@H]2Cc3ccc(O)cc3[C@]1(C)CCN2CCc1ccccc1 | x | x | x | 4%[96 µM]
O=C(CCN1CCN(CCO)CC1)N1c2ccccc2Sc2ccc(C(F)(F)F)cc21 | -32% | -16% | -22% | -1%
C[C@@H]1CCCCO[C@H](CN(C)Cc2ccccc2)[C@@H](C)CN([C@H](C)CO)C(=O)c2cc(NC(=O)c3ccccc3)ccc2O1 | u | -28% | -24% | -7%
CCN1C(=O)NC(=O)/C(=C/c2cc(C)n(-c3sc(C)c(C)c3C#N)c2C)C1=O | u | u | i | -4%
CCN(c1ccccc1)S(=O)(=O)c1ccc(C(=O)NC2CCN(Cc3ccccc3)CC2)cc1 | u | u | -24% | -2%
O=C(Nc1ccc(Br)cc1)c1ccc(F)c(S(=O)(=O)N2CCCc3ccccc32)c1 | 3.2µM* | -10% | -12% | x
Cn1nc(-c2ccc(C(=O)Nc3ccc(OC(F)(F)F)cc3)cc2)c2ccccc2c1=O | -7% | -11% | -48% | x
Cc1ccc(C(=O)Nc2nc3ccccc3[nH]2)cc1 | 1.3µM* | -13% | -41% | -6%
COC(=O)c1cc(=O)n(-c2ccc(F)cc2)c(=Nc2ccc(F)cc2)s1 | 4.5µM* | u | -55% | -6%
C=C(C(=O)c1ccccc1)C(C)CC(=O)c1ccccc1 (configuration not stated) | 8.9µM* | u | -83% | -12%
CCOc1ccc(-c2nc(CSCC(=O)NCCc3ccc(OCC)c(OCC)c3)c(C)o2)cc1 | u | -5% | -24% | x
O=C(Nc1ccc(Br)cc1)c1cccc(S(=O)(=O)N2CCc3ccccc32)c1 | 2µM* | -3% | -7% | x
Cc1ccccc1C1CC(=O)Nc2ccc3ccccc3c21 (configuration not stated) | u | -20% | i | -2%
Fc1ccc(C2=CCN(C(c3ccc(Cl)cc3)c3nnnn3Cc3ccccc3)CC2)cc1 (configuration not stated) | 5.6µM* | 1% | -3% | 8%
C[C@H]1CN([C@@H](C)CO)C(=O)c2cccc(NC(=O)Nc3ccc(C(F)(F)F)cc3)c2O[C@@H]1CN(C)C(=O)Nc1ccc(F)cc1 | 11µM* | u | -62% | -10%
Cc1ccc2c(c1)cc(C(=O)Nc1ccccc1C)n2C | u | -27% | i | x
O=C(c1cc(F)ccc1F)C1CCCN(CCCc2ccccc2)C1 (configuration not stated) | u | 9% | i | 2%
CCc1ccc(NC(=O)c2ccc(F)c(S(=O)(=O)N3CCc4ccccc4C3)c2)cc1 | 8.9µM* | -8% | -41% | x
SMILES | GLP-1R inv ag | GLP1R cytotox | PTHR1 agonist | GLP-1R agonist
CCC(CC)c1nnc(NC(=O)CC(C)c2ccccc2)s1 (configuration not stated) | 10µM* | -10% | -1% | -1%
COc1ccc(CNC(=O)Nc2nc(C(N)Cc3ccc(C(F)(F)F)cc3)cs2)cc1 (configuration not stated) | u | u | -3% | -8%
COc1ccccc1CNCC(=O)Nc1cc(S(=O)(=O)N2CCCCC2)ccc1C | u | 3% | -17% | 3%
Cc1ccc(N2C(=O)NC(=O)/C(=C\c3cc(C)n(-c4sc5c(c4C#N)CCCC5)c3C)C2=O)cc1 | 3.5µM* | -23% | -14% | 7%
COCCCNC(=S)NCCCNc1nc2cc(C)cc(C)c2cc1C#N | 11µM* | -2% | -6% | 23%
C[C@@H]1CN([C@@H](C)CO)C(=O)c2c(c3ccccc3n2C)-c2ccccc2CO[C@H]1CN(C)S(=O)(=O)c1ccc(C(F)(F)F)cc1 | -12% | 2% | -48% | -1%
CC[n+]1c(-c2ccccc2)c2cc(N)ccc2c2ccc(N)cc21 | 5.6µM* | u | i | -30%
CC1CN(c2nc(-c3ccc(Br)cc3)nnc2-c2ccccc2)CC(C)N1 (configuration not stated) | 2.8µM* | u | i | 5%
COc1ccccc1/C=C/C=N/n1c(-c2ccc(Cl)cc2)n[nH]c1=S | -17% | -1% | i | -1%
Cc1ccc(-c2nnc(N3CCC(C)CC3)c3ccccc23)cc1C | 2.5µM* | u | -90% | 0%
CCN(CC)C(=O)[C@@H]1C=C2c3cccc4[nH]cc(c34)C[C@H]2N(C)C1 | x | x | x | -9%
CC12CC(c3ccccc3O1)N(C(=O)c1ccco1)C(=S)N2c1ccc(F)cc1 (configuration not stated) | 10µM* | u | u | -7%
CCCCCCN1C[C@@H](n2cc(C3CC3)nn2)[C@H](O)C[C@@H]1c1ccc(C)cc1 | 4µM* | u | i | 1%
CCC(=O)c1cn(Cc2ccc(C#N)cc2)c2ccccc12 | u | 2% | i | 9%
O=C(NCC1CCCO1)c1cccc2c1C(=O)c1ccc(N3CCC(Cc4ccccc4)CC3)cc1S2(=O)=O (configuration not stated) | u | 63% | -34% | -3%
CN1C(=O)C(=Cc2ccccc2OS(=O)(=O)c2ccccc2)C(=O)N(C)C1=O | -27% | -12% | -16% | -3%
O=C(CNC(=O)OCc1ccccc1)NCC(=O)Nc1ccc(Br)cc1C(=O)c1ccccc1 | 1% | -2% | -25% | 4%
COc1nc(NC2CCCCC2)nc(NC(C)(C)C)n1 | u | 4% | -26% | u
On1ccccc1=S | 7.9µM* | -4% | -84% | -6%
CC(C)Cn1cnc2c(c(-c3ccccc3)c(-c3ccccc3)n2Cc2ccco2)c1=N | 3.2µM* | u | i | -7%
CCN(CC)c1ccc(/C=C/C(=O)C2C(=O)C=C(C)OC2=O)cc1 (configuration not stated) | -21% | 458% | i | 5%
CCCCCN1C(=O)c2ccccc2[C@@]2(C(=O)OCC)Cc3cc(OC)ccc3[C@@H]12 | 8.9µM* | u | -52% | -13%
CCc1ccc(NC(=O)c2ccc(F)c(S(=O)(=O)N3CCC4(CC3)OCCO4)c2)cc1 | u | 2% | -94% | x
CCOC(=O)C1=C(Cn2cnc3ccccc32)NC(=O)NC1c1cc(C)ccc1C (configuration not stated) | u | 11µM* | i | -6%
COc1cc([C@@H]2c3cc4c(cc3[C@@H](O[C@@H]3O[C@@H]5CO[C@@H](C)O[C@H]5[C@H](O)[C@H]3O)[C@H]3COC(=O)[C@H]23)OCO4)cc(OC)c1O | 2.8µM* | u | -8% | 4%

Screening results (PubChem)
